Data on 85 compounds can be found in PubChem BioAssay AID1259318 (Sanford-Burnham Center for Chemical Genomics, 2017).

The structures appear in SMILES notation. The campaign covered roughly 370,000 compounds. About 3,000 (0.81%) were called active.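 How the source made its calls: active means activity above about 14% (limit read from the data; passing the limit was not always enough); inactive means the rest.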 For the sample, actives were picked, then their nearest neighbours and some compounds at random. Where a SMILES comes first, the peptide text is derived from it. Side-chain parts run from the residue outwards. [ ]: non-standard residue; d: D form. The star is where a group is joined. X1 = CCC(C)C(N)C1=NC(C(=O)*)CS1; Orn = NCCC[CH](N)C(=O)O

This experiment deals with Nuclear receptor subfamily 1 group D member 1 (Homo sapiens) (UniProt P20393). As to the kind of experiment: Rev-erbα–DNA interaction modulation – biochemical, FITC-DNA, fluorescence polarization, uHTS, primary screen (AID 1259318).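 Further: 0% = DMSO wells with 35 nM protein and 100% = DMSO wells with 750 nM protein.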 Particulars: Rev-erbα–FITC-DNA binding, 90 min, at 10 µM, hits give high values.
Sequence of Nuclear receptor subfamily 1 group D member 1 (Homo sapiens) (P20393 whole entry, looked up): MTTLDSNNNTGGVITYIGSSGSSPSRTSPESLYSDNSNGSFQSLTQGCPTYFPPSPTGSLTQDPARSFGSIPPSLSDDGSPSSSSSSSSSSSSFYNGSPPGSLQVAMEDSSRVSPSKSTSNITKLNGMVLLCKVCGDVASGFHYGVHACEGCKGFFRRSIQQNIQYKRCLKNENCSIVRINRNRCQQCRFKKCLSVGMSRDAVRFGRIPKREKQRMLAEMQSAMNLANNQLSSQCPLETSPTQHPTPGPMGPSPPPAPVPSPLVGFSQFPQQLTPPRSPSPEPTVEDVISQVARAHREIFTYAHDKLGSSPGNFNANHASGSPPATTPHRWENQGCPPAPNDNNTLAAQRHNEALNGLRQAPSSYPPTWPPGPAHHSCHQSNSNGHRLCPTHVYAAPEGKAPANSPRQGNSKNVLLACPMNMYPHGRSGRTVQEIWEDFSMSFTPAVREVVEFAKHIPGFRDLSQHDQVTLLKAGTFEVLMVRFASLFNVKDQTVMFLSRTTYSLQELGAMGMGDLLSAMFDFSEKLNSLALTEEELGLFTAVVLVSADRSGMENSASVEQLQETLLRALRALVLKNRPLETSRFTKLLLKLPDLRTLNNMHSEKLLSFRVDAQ
Regarding `O=C(O[C@@H]1[C@H](Cc2ccccc2)NS(=O)(=O)[C@H]2C[C@@H]3C=C[C@]12O3)c1ccccc1Br`, the activity was 4.17% (inactive).

Regarding `C/C(Cn1nnc2ccccc21)=N\OC(=O)c1cc(F)c(F)cc1Cl`, the activity is 2.02% (inactive). As to `CCN(CC)S(=O)(=O)c1ccc(OC(C)C)c(N)c1`, the activity was -2.29% (inactive). For `COc1ccc(-c2csc3ncnc(Oc4ccc5c(C)cc(=O)oc5c4)c23)cc1` the value was 3.46% (inactive). For `CC(C(=O)N=Nc1c(O)n(C)c2ccc(Br)cc12)n1cnc2ccccc2c1=O` (stereo not given) the value was 2.88% (inactive); for `Cc1ccc(-n2nc3cc(C)c(NC(=O)c4cccnc4)cc3n2)cc1`, 36.7% (active). For `O=C1Nc2ccccc2C1=NN=Cc1ccco1` the value was -0.74% (inactive). As for `O=C(NCc1ccc(Cl)cc1)c1cc2c(nc3sccn32)s1`, the activity was 25.1% (active). With `Cc1sc2nc(-c3ccccc3F)oc(=O)c2c1C` the figure was 1.33% (inactive). For `COc1ccc(S(=O)(=O)N2CCSCC2)cc1`, the activity is -4.2% (inactive). As to `C=CCN1C(=O)[C@@H](CC(=O)NCC2CCCCC2)[C@]2(C(=O)OC)CCCCC=C12`, the activity was 8.08% (inactive).

As to `N#Cc1ccccc1Sc1ccccc1C(=O)OCC(=O)NC1CCCCC1`, the activity was 61.4% (active). With `CC(C)C(C#CC1CC1)N(Cc1ccc2c(c1)OCO2)C(N)=NC(=O)/C=C/c1cccc(C(F)(F)F)c1` (stereo not given) the figure was -2.7% (inactive); with `O=C1CC2(CCCC2)Oc2ccc(Cl)cc21`, 1.88% (inactive); with `N#Cc1ccc(C(=O)OCC(=O)NC(=O)NC2CCCCC2)cc1`, -4.11% (inactive). With `COC(=O)c1sc(NC(=O)c2ccc(OC)cc2OC)nc1C` the figure was 28.7% (active). For `COc1ccc(C(=O)CN2C(=O)NC3(CCc4ccccc43)C2=O)c(OC)c1` (stereo not given) the value was 6.28% (inactive). `CCCN1C(=O)C(NC(C)=O)c2cc(OC)ccc21` (stereo not given): the activity is 1.76% (inactive). With `Oc1c(Br)cc(/C=N/NC(=S)NCC2CCCO2)cc1Br` (stereo not given) the figure was -2.6% (inactive); with `CCC(C)C(N)C1=NC(C(=O)NC(CC(C)C)C(=O)NC(CCC(=O)O)C(=O)NC(C(=O)NCCCCC2NC(=O)C(CC(N)=O)NC(=O)C(CC(=O)O)NC(=O)C(Cc3cnc[nH]3)NC(=O)C(Cc3ccccc3)NC(=O)C(C(C)CC)NC(=O)C(CCCN)NC2=O)C(C)CC)CS1` (stereo not drawn) (cyclo(DNK([Ile-Glu-Leu-X1])[Orn]IFH); configuration not given here), -1.28% (inactive).

Take `COCCCNC(=O)C1CCC(CNS(=O)(=O)c2ccc(OC)cc2)CC1` (stereo not given): the activity was -5.72% (inactive). With `COCCNc1nc(-c2ccccc2)nc2c1oc1ccccc12` the figure was 7.87% (inactive); with `COC(=O)[C@]12C[C@H](CC(=O)NCc3ccccc3)C(=O)N(CCC3=CCCCC3)C1=C[C@H](C(C)C)O[C@@H]2C1CC1`, -4.75% (inactive). With `CS(=O)(=O)c1ccc2nc(NC(=O)c3ccc(N4CCCC4=O)cc3)sc2c1` the figure was 41.6% (active); with `Cc1cc(Br)cn2c(Cc3cccc(F)c3)c(-c3cccc(Br)c3)nc12`, 8.77% (inactive); with `O=C(CCc1nnc2ccc(NCc3ccccc3Cl)nn12)NCC1CCN(C2CCCC2)C1` (stereo not given), -21.6% (inactive). Turning to `O=C1CC(C(=O)O)NC(=S)N1` (stereo not given), the activity is -0.01% (inactive). For `N#Cc1c(N)nc2c3c(sc(=N)c2c1N)NC(=O)CC3c1ccccc1Cl` (stereo not given) the value was 31.7% (active). With `O=C1CN(C(=O)COc2c(Cl)cccc2Cl)c2ccccc2N1` the figure was -1.39% (inactive). With `COc1ccccc1NC(=O)COc1ccc(C(=O)OCC(=O)N(C(C)C)C(C)C)cc1OC` the figure was 0.89% (inactive). As to `CCOc1ncccc1C(=O)N(CC)CC(=O)Nc1ccc(NC(C)=O)cc1`, the activity is -1.37% (inactive). For `COC(=O)Cn1c(=NC(=O)CSCC(=O)Nc2cc(C)on2)sc2ccccc21` the value was 3.13% (inactive); for `CN1/C(=C\C=C2\N=C(c3ccc(F)cc3)OC2=O)C(C)(C)c2ccccc21`, 36.5% (active).

As for `O=C(CN1C(=O)/C(=C/c2ccccc2F)Sc2ccccc21)NCc1cccnc1`, the activity was -1.22% (inactive). For `CCCn1c(SCC(=O)c2ccc3c(c2)OCCO3)nnc1C(C)C` the value was -3.34% (inactive). With `Cc1nc2nc(SCC(=O)c3ccccc3)[nH]c2cc1Br` the figure was 34.1% (active).

`COc1ccc(-c2nn(C)c(=O)c3ccccc23)cc1NC(=O)COc1ccccc1`: the activity was 25.4% (active). With `O=C(CNC(=O)c1ccc(Cl)cc1Cl)NCC(=O)Nc1ccccc1N1CCOCC1` the figure was -3.17% (inactive).

With `CCOC(=O)C1CCN(C(=O)CN2C(=O)NC(C)(c3ccc4cc(OC)ccc4c3)C2=O)CC1` (stereo not given), the activity was -4.48% (inactive). In the case of `Cc1nc(N2CCN(c3ccccn3)CC2)c2c(C)c(C(=O)Nc3ccc(F)c(Cl)c3)sc2n1`, the activity is 32% (active). With `O=C(COc1ccc(Cl)cc1)N1CCN(S(=O)(=O)c2ccc(Cl)cc2)CC1` the figure was -0.97% (inactive); with `COc1ccc(Cn2ccc3ccc(-c4ccc5ccn(Cc6ccccc6C)c5c4)cc32)cc1`, 0.1% (inactive); with `COCCN1CCn2c(nc3cc(NS(C)(=O)=O)ccc32)C1`, -3.86% (inactive). For `COc1ccc(C2=NN(C(=O)CSc3nc(=O)n4ccc(C)cc4n3)C(c3ccc(C)cc3)C2)cc1` (stereo not given) the value was 37.8% (active); for `Cc1ccc(NS(=O)(=O)c2ccc(-c3ccc(=O)[nH]n3)o2)c(C)c1`, 1.28% (inactive); for `O=C1C(=O)N(Cc2ccc(-c3ccsc3)cc2)c2ccc(OC(F)(F)F)cc21`, -0.04% (inactive). In the case of `COc1ccccc1OCCNCC(O)COc1cccc2[nH]c3ccccc3c12` (stereo not given), the activity is 0.09% (inactive). With `CCN(CC)S(=O)(=O)c1cccc(NC(=O)c2ccc(S(=O)(=O)N3CCCC3)cc2)c1` the figure was 5.55% (inactive); with `Cc1sc2ncnc(N3CCC(C(=O)Nc4ccc(F)cc4Cl)CC3)c2c1C`, 8.75% (inactive); with `CC(=O)OCC(=O)[C@@]1(O)CCC2C3CCC4=CC(=O)C=C[C@]4(C)[C@@]3(F)[C@@H](O)C[C@@]21C` (stereo not given in full), -0.05% (inactive).

Turning to `CC1(Cc2cccc(C#N)c2)C(=O)Nc2ccc(-c3cccc(C(F)(F)F)c3)cc21` (stereo not given), the activity was 0.78% (inactive).

Regarding `Cn1nccc1NS(=O)(=O)c1ccc(F)cc1`, the activity was 3.3% (inactive).

On to `O=C(Nc1cccnc1)c1noc2c1CCCCC2`, for which the activity is 0.99% (inactive). For the compound `CCOc1cc(-c2conc2N)cc(OCC)c1OCC`, the activity was -2.64% (inactive).

As for `COc1ccc(OC)c(C2C3=C(N=c4s/c(=C\c5cccc(O)c5)c(=O)n42)c2ccccc2CC3)c1` (stereo not given), the activity was -1.04% (inactive). With `CCCNC(=O)CCc1c(C)nc2c(c(C)nn2-c2ccccc2)c1C` the figure was -3.83% (inactive). Consider `COc1ccc(CNC(=O)c2nnn(CC(=O)Nc3cc(C)cc(C)c3)c2N)cc1`, for which the activity is 33.3% (active). For `O=C(Nc1ccccc1F)c1ccccc1-c1ccccc1` the value was 8.73% (inactive); for `CC(C)CN(C(=O)c1cccc(S(=O)(=O)N2CCCCC2)c1)C1CCS(=O)(=O)C1` (stereo not given), 5.44% (inactive). As for `CS(=O)(=O)c1ccc(Cl)c(NC(=O)COC(=O)c2ncc(Cl)c(Cl)c2Cl)c1`, the activity was -0.27% (inactive). For `O=C(c1cccs1)N1CCCC(c2nc(-c3ccc(F)cc3)no2)C1` (stereo not given) the value was 1.09% (inactive).

With `CCOc1ccc(NC(=O)CSc2nncn2C)cc1`, the activity is 3.05% (inactive). With `CCc1ccc(-c2cc3c(=O)n(CC(=O)NCCCN4CCN(Cc5ccccc5)CC4)nc(C)n3n2)cc1` the figure was 2.85% (inactive); with `CCSC1=NCCN1S(=O)(=O)c1ccc(F)cc1`, 8.78% (inactive); with `Cc1cccc(NC(=O)CSc2nc3c(c(=O)[nH]2)CCC3)c1C`, -4.62% (inactive). With `CN(C)c1ccc(/C=C2\NC(=S)N(Cc3ccccc3)C2=O)cc1` the figure was 40.1% (active); with `CC(O)COc1ccccc1` (stereo not given), -2.15% (inactive); with `CC(C)(C)N1CC(c2nc3ccccc3n2Cc2ccc(F)cc2)CC1=O` (stereo not given), -4.96% (inactive). With `CN(C)S(=O)(=O)c1ccc(NC(=O)COC(=O)c2n[nH]c3ccccc23)cc1` the figure was 1.34% (inactive); with `CCSc1nnc(SCC(=O)NNC(=O)c2ccccc2F)s1`, -6.25% (inactive). Regarding `COC(=O)c1ccc(OCC(O)CN(CCO)CC(O)Cn2ccc3ccccc32)cc1` (stereo not given), the activity was 4.36% (inactive). With `COCCCNC(=O)Cn1cc(/C=C(\C#N)C(=O)N2CCN(c3ccccc3)CC2)c2ccccc21` the figure was 1.28% (inactive); with `CCCCCn1nnnc1C1c2ccccc2C(=O)N1Cc1ccco1` (stereo not given), 17.3% (active); with `COCCSc1nnc(NC(=O)c2cc(OC)c(OC)cc2[N+](=O)[O-])s1`, 7.5% (inactive). For `COc1ccc(-n2c(SCC(=O)Nc3ccccc3-c3ccccc3)nnc2-c2cccnc2)cc1` the value was -5.08% (inactive); for `CC(=O)NCc1ccc(S(=O)(=O)NC2CCN(Cc3ccccc3)CC2)cc1`, -1.17% (inactive); for `Cc1cc(NC(=O)Cn2nc(C(F)(F)F)c3c2CCCC3)no1`, -1.28% (inactive). For `Clc1ccc(-n2c(COc3ccccc3)nnc2SCc2nc3ccccc3[nH]2)cc1` the value was -0.37% (inactive). Regarding `NC(=O)CCCC1=NS(=O)(=O)c2ccccc2N1`, the activity is -0.09% (inactive). For `COC(=O)Cn1c2ccc(C)cc2c2nc(C)sc21` the value was 5.92% (inactive); for `CC(=O)Nc1sc2c(c1C(c1cccc(F)c1)N1CCN(CCO)CC1)CCCC2` (stereo not given), -4.11% (inactive); for `CCOc1ccc(NC(=O)CN(C)C(=O)CCSc2ccc(F)cc2)cc1OCC`, -6.91% (inactive). With `CCN1C(=O)/C(=C\N2CCN(c3cccc(Cl)c3)CC2)SC1=S` the figure was 877% (active); with `CCn1c(CNC(=O)c2ccco2)nnc1SCC(=O)Nc1cccc(F)c1`, -8.25% (inactive).

In the case of `C[C@@H](CN1C2=NC[C@@H](Cc3ccccc3)N2C[C@H]1Cc1ccc(O)cc1)NC(=O)CCC1CCCCC1`, the activity was -3.34% (inactive).
